Laboratory results as given in PubChem BioAssay (NCATS).
Results filed as inconclusive are left out. Unmarked numbers belong to inactive results. Active and inactive are the calls of the source. The call rests on the fitted dose curve; in most records, active means well fitted curve in the direction sought with a large enough effect; inconclusive means small, poorly fitted or top-dose-only effect, or another doubt; inactive means no such curve, though single readings can be large; an effect the other way counts as inactive or inconclusive.

Key:
[1] = Quantitative High-Throughput drug screen in 47 multiple myeloma cell lines against the NCATS MIPE library collection: MMM1_PLB cell viability assay (AID 1918976); further: nearly all actives have a fitted effect of over 35% in size
Method in brief: (§1)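 Viability after 48 h drug exposure was measured as ATP-dependent luminescence. Cells, 500 per well, sat at 37 °C under 5% CO2; DMSO wells set 100%, media-only wells 0%.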

[2] = Quantitative High-Throughput drug screen in 47 multiple myeloma cell lines against the NCATS MIPE library collection: NCIH929_DSMZ cell viability assay (AID 1918978); further: nearly all actives have a fitted effect of over 35% in size
Method in brief: as §1

[3] = Quantitative High-Throughput drug screen in 47 multiple myeloma cell lines against the NCATS MIPE library collection: OCIMY1_PLB cell viability assay (AID 1918979); further: nearly all actives have a fitted effect of over 35% in size
Method in brief: as §1

[4] = Quantitative High-Throughput drug screen in 47 multiple myeloma cell lines against the NCATS MIPE library collection: MM1S_ATCC cell viability assay (AID 1918980); further: nearly all actives have a fitted effect of over 45% in size
Method in brief: as §1

[5] = Quantitative High-Throughput drug screen in 47 multiple myeloma cell lines against the NCATS MIPE library collection: MM1R_ATCC cell viability assay (AID 1918981); further: nearly all actives have a fitted effect of over 35% in size
Method in brief: as §1

[6] = Quantitative High-Throughput drug screen in 47 multiple myeloma cell lines against the NCATS MIPE library collection: KMS28PE_JCRB cell viability assay (AID 1918983); further: nearly all actives have a fitted effect of over 35% in size
Method in brief: as §1

[7] = Quantitative High-Throughput drug screen in 47 multiple myeloma cell lines against the NCATS MIPE library collection: OCIMY7_PLB cell viability assay (AID 1918987); further: nearly all actives have a fitted effect of over 65% in size
Method in brief: as §1

[8] = Quantitative High-Throughput drug screen in 47 multiple myeloma cell lines against the NCATS MIPE library collection: OCIMY5_PLB cell viability assay (AID 1918988); further: nearly all actives have a fitted effect of over 65% in size
Method in brief: as §1

[9] = Quantitative High-Throughput drug screen in 47 multiple myeloma cell lines against the NCATS MIPE library collection: OPM1_PLB cell viability assay (AID 1918989); further: nearly all actives have a fitted effect of over 40% in size
Method in brief: as §1

[10] = Quantitative High-Throughput drug screen in 47 multiple myeloma cell lines against the NCATS MIPE library collection: SKMM1_PLB cell viability assay (AID 1919863); settings: SKMM1 myeloma viability, CellTiter-Glo ATP, 48 h; viability: hits give low values; further: nearly all actives have a fitted effect of over 35% in size
Method in brief: as §1

[11] = Quantitative High-Throughput drug screen in 47 multiple myeloma cell lines against the NCATS MIPE library collection: U266_ATCC cell viability assay (AID 1919864); further: nearly all actives have a fitted effect of over 35% in size
Method in brief: as §1

[12] = Quantitative High-Throughput drug screen in 47 multiple myeloma cell lines against the NCATS MIPE library collection: XG6_PLB cell viability assay (AID 1919865); further: nearly all actives have a fitted effect of over 40% in size
Method in brief: as §1

[13] = Quantitative High-Throughput drug screen in 47 multiple myeloma cell lines against the NCATS MIPE library collection: XG1_PLB cell viability assay (AID 1919866); further: nearly all actives have a fitted effect of over 35% in size
Method in brief: as §1

[14] = Quantitative High-Throughput drug screen in 47 multiple myeloma cell lines against the NCATS MIPE library collection: PE2_PLB cell viability assay (AID 1919869); further: nearly all actives have a fitted effect of over 35% in size
Method in brief: as §1

[15] = Quantitative High-Throughput drug screen in 47 multiple myeloma cell lines against the NCATS MIPE library collection: VP6_DJ cell viability assay (AID 1919867); further: nearly all actives have a fitted effect of over 40% in size
Method in brief: as §1

[16] = Quantitative High-Throughput drug screen in 47 multiple myeloma cell lines against the NCATS MIPE library collection: MOLP8_DSMZ cell viability assay (AID 1918977); further: nearly all actives have a fitted effect of over 45% in size
Method in brief: as §1

[17] = Quantitative High-Throughput drug screen in 47 multiple myeloma cell lines against the NCATS MIPE library collection: LP1_DSMZ cell viability assay (AID 1918982); further: nearly all actives have a fitted effect of over 35% in size
Method in brief: as §1

[18] = Quantitative High-Throughput drug screen in 47 multiple myeloma cell lines against the NCATS MIPE library collection: L363_DSMZ cell viability assay (AID 1918984); further: nearly all actives have a fitted effect of over 40% in size
Method in brief: as §1

[19] = Quantitative High-Throughput drug screen in 47 multiple myeloma cell lines against the NCATS MIPE library collection: KMS34_JCRB cell viability assay (AID 1918985); further: nearly all actives have a fitted effect of over 40% in size
Method in brief: as §1

[20] = Quantitative High-Throughput drug screen in 47 multiple myeloma cell lines against the NCATS MIPE library collection: UTMC2_PLB cell viability assay (AID 1919868); settings: CellTiter-Glo ATP luminescence, 48 h; viability (% of DMSO control): at 45.8 µM (top of the series); further: nearly all actives have a fitted effect of over 55% in size
Method in brief: as §1
Potency means the concentration at half of the fitted maximal effect.

With C=C[C@@H]1CN2CCC1C[C@@H]2[C@@H](O)c1ccnc2ccccc12 (some centres not stated) the Potency [1] was 18.7 µM (active), the Potency [2] was 18.7 µM (active) and the Potency [3] was “inactive”. The Potency [4] was 13.2 µM (active), the Potency [5] was 16.6 µM (active) and the Potency [6] was 18.7 µM (active). The Potency [7] was 7.43 µM (active), the Potency [8] was 20.9 µM (active) and the Potency [9] was 16.6 µM (active). The Potency [10] was 23.5 µM (active), the Potency [11] was 13.2 µM (active) and the Potency [12] was 18.7 µM (active). For the same compound, the Potency [13] was 23.5 µM (active) and the Potency [14] was 23.5 µM (active).
For CCNC(=O)CC1N=C(c2ccc(Cl)cc2)c2cc(OC)ccc2-n2c(C)nnc21 (configuration not stated), the Potency [1] was 16.6 µM (active), the Potency [2] was 10.5 µM (active) and the Potency [3] was 18.7 µM (active). For the same compound, the Potency [4] was 11.8 µM (active), the Potency [5] was 14.8 µM (active) and the Potency [6] was 20.9 µM (active). For the same compound, the Potency [7] was 18.7 µM (active), the Potency [8] was 6.62 µM (active) and the Potency [11] was 18.7 µM (active). For the same compound, the Potency [12] was 4.69 µM (active), the Potency [13] was 5.9 µM (active) and the Potency [15] was 16.6 µM (active).
For CC(=O)OCC1=C(C(=O)O)N2C(=O)[C@@H](N)[C@@H]2SC1, the Potency [16] was “inactive”, the Potency [2] was “inactive” and the Potency [3] was “inactive”. The Potency [6] was “inactive”, the Potency [9] was “inactive” and the viability [10] was 121%. For the same compound, the Potency [11] was “inactive”, the Potency [12] was “inactive” and the Potency [13] was “inactive”. For the same compound, the Potency [15] was “inactive” and the Potency [14] was “inactive”.
In the case of c1ccc(CCCN2CCN(CCOC(c3ccccc3)c3ccccc3)CC2)cc1, the Potency [16] is reported as 20.9 µM (active), the Potency [2] is reported as 23.5 µM (active) and the Potency [3] is reported as 23.5 µM (active). For the same compound, the Potency [5] was 23.5 µM (active), the Potency [17] was 20.9 µM (active) and the Potency [18] was “inactive”. For the same compound, the Potency [19] was 26.4 µM (active), the Potency [8] was 20.9 µM (active) and the Potency [9] was 20.9 µM (active). For the same compound, the Potency [10] was 20.9 µM (active), the Potency [11] was 23.5 µM (active) and the Potency [13] was 20.9 µM (active). For the same compound, the Potency [14] was 18.7 µM (active).
In the case of CC(C)N[C@@H]1CCn2c(=O)[nH]c3cccc(c32)[C@@H]1O, the Potency [1] is reported as 18.7 µM (active), the Potency [2] is reported as 9.35 µM (active) and the Potency [4] is reported as 0.372 µM (active). For the same compound, the Potency [5] was 6.62 µM (active), the Potency [6] was 20.9 µM (active) and the Potency [18] was 3.32 µM (active). For the same compound, the Potency [19] was 10.5 µM (active), the Potency [8] was 0.118 µM (active) and the Potency [9] was 11.8 µM (active). The Potency [11] was 1.66 µM (active), the Potency [12] was 2.35 µM (active) and the Potency [14] was 4.18 µM (active).
In the case of CC(C)(O)C=CC(=O)[C@](C)(O)[C@H]1[C@H](O)C[C@]2(C)[C@@H]3CC=C4[C@@H](C=C(O)C(=O)C4(C)C)[C@]3(C)C(=O)C[C@@]12C, the Potency [1] is reported as 1.32 µM (active), the Potency [2] is reported as 0.0469 µM (active) and the Potency [3] is reported as 0.105 µM (active). For the same compound, the Potency [4] was 0.0418 µM (active), the Potency [5] was 0.0372 µM (active) and the Potency [17] was 0.418 µM (active). The Potency [6] was 1.66 µM (active), the Potency [18] was 0.0209 µM (active) and the Potency [19] was 0.0332 µM (active). For the same compound, the Potency [7] was 0.0235 µM (active), the Potency [8] was 0.0469 µM (active) and the Potency [9] was 0.105 µM (active). For the same compound, the Potency [10] was 2.64 µM (active), the Potency [11] was 0.526 µM (active) and the Potency [12] was 0.0662 µM (active). For the same compound, the Potency [13] was 0.0418 µM (active), the Potency [15] was 0.105 µM (active) and the Potency [20] was 0.0418 µM (active). For the same compound, the Potency [14] was 0.0332 µM (active).
For CN[C@@H]1Cc2cccc3[nH]c(=O)n(c23)C1, the Potency [20] was “inactive”.
With COc1cc([C@@H]2c3cc4c(cc3[C@@H](O)C3COC(=O)C32)OCO4)cc(OC)c1O (some centres not stated) the Potency [20] was 0.0469 µM (active).
In the case of C=C1C[C@H]2[C@H]3CCC(=O)[C@@]3(C)CC[C@@H]2[C@@]2(C)C=CC(=O)C=C12, the Potency [17] is reported as “inactive”, the Potency [7] is reported as 9.35 µM (active) and the Potency [11] is reported as 20.9 µM (active).
With C[C@]12CC[C@H]3[C@@H](CCC4=CC(=O)CC[C@@]43C)[C@H]1CC[C@H]2O the Potency [2] was “inactive”, the Potency [4] was “inactive” and the Potency [5] was “inactive”. The Potency [6] was “inactive”, the Potency [19] was “inactive” and the Potency [7] was “inactive”. The viability [10] was 133%, the Potency [12] was “inactive” and the Potency [14] was “inactive”.
With Cc1ccccc1-n1c(Cn2cnc3c(N)ncnc32)nc2cccc(C)c2c1=O the Potency [2] was 0.0418 µM (active), the Potency [4] was 0.526 µM (active) and the Potency [5] was 0.187 µM (active). The Potency [6] was 0.296 µM (active), the Potency [19] was 0.148 µM (active) and the Potency [7] was 1.32 µM (active). The Potency [8] was 1.66 µM (active), the Potency [9] was 0.332 µM (active) and the Potency [10] was 0.526 µM (active). For the same compound, the Potency [12] was 0.469 µM (active), the Potency [13] was 0.209 µM (active) and the Potency [15] was 0.187 µM (active). The Potency [14] was 0.296 µM (active).
With COc1cc2cc(c1Cl)N(C)C(=O)C[C@H](OC(=O)C(C)C)[C@]1(C)O[C@H]1[C@H](C)[C@@H]1C[C@@](O)(NC(=O)O1)[C@H](OC)C=CC=C(C)C2 the Potency [2] was “inactive”, the Potency [4] was “inactive” and the Potency [5] was “inactive”. For the same compound, the Potency [17] was “inactive”, the Potency [6] was “inactive” and the Potency [18] was “inactive”. The Potency [19] was “inactive”, the Potency [7] was “inactive” and the Potency [8] was “inactive”. For the same compound, the Potency [9] was “inactive”, the viability [10] was 50.1% and the Potency [11] was “inactive”. The Potency [12] was “inactive” and the Potency [14] was “inactive”.
For CCCCCC[C@H]1C(=O)O[C@H](C)[C@H](NC(=O)c2cccc(NC=O)c2O)C(=O)O[C@@H](C)[C@@H]1OC(=O)CC(C)C, the Potency [2] was 0.332 µM (active), the Potency [4] was 4.69 µM (active) and the Potency [17] was 0.059 µM (active). For the same compound, the Potency [6] was 0.372 µM (active), the Potency [7] was 0.187 µM (active) and the Potency [8] was 0.0662 µM (active). The Potency [9] was 0.148 µM (active), the Potency [10] was 5.26 µM (active) and the Potency [11] was 0.372 µM (active). The Potency [12] was 0.105 µM (active), the Potency [13] was 0.0235 µM (active) and the Potency [15] was 0.0469 µM (active). The Potency [14] was 0.209 µM (active).
In the case of COc1ccc(CC2NCCc3cc(OC)c(OC)cc32)cc1OC (configuration not stated), the Potency [17] is reported as “inactive”, the Potency [6] is reported as “inactive” and the Potency [9] is reported as “inactive”. For the same compound, the viability [10] was 129%, the Potency [11] was “inactive” and the Potency [15] was 9.35 µM (active). For the same compound, the Potency [14] was “inactive”.
